Data taken from the supplement of paper PMC9897528.
Values without a mark were called inactive.

Test system: Scedosporium aurantiacum CBS 136046
Test: growth inhibition relative to DMSO control (OD600); higher = more antifungal activity, active = 80 or more; extreme values may be limits of the assay
Details: 5 µM; 72 h; 37 °C
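Note: conidia screened in RPMI 1640 medium under 5% CO2, growth read by spectrophotometer, medium with 0.5% DMSO serving as the untreated reference.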

Point of comparison: `COc1cccc(N2CCN(C3=Nc4c(F)cccc4[C@H](CC(=O)O)N3c3cc(C(F)(F)F)ccc3OC)CC2)c1`, growth inhibition 9.61%. Against it:
- O=C(/C=C/n1cnc(-c2cc(C(F)(F)F)cc(C(F)(F)F)c2)n1)NNc1cnccn1 — higher, 26.3%
- CC(C)Nc1nc2cc(Cl)c(Cl)cc2n1[C@H]1O[C@@H](CO)[C@H](O)[C@@H]1O — lower, 8.22%
- O=C(O)[C@H]1C2CCC(CC2)[C@@H]1Nc1nc(-c2c[nH]c3ncc(F)cc23)ncc1F — higher, 10.2%
- CN(C)[C@@H]1C(=O)C(C(N)=O)=C(O)[C@@]2(O)C(=O)C3=C(O)c4c(O)c(NC(=O)CN5CCCC5)cc(F)c4C[C@H]3C[C@@H]12 — lower, 0%
- Nc1nc(NC2Cc3ccc(F)cc3C2)nc(N2CCCCC2)n1 (stereo not drawn) — higher, 45.3%
- [N-]=[N+]=N[C@H]1C[C@H](n2ccc(=O)[nH]c2=O)O[C@@H]1CO — higher, 11.7%
- C[C@@H]1O[C@@H]1P(=O)(O)O — lower, 3.95%
- CC(C)Cn1c(=O)n(C)c(=O)c2c(-c3cncn3C)n(Cc3cccc4ccccc34)nc21 — higher, 29%
- C[C@@H](NC(=O)c1cccc(-c2cnc(-c3cc4ccccc4cn3)[nH]2)c1)c1ccc(F)cc1 — higher, 18.9%
- O=C(Nc1ccccc1)N(Cc1cc(Br)ccc1O)c1ccc(F)cc1 — higher, 40.7%
- CN(C)CCNC(=O)c1cccc2cccnc12 — lower, 2.13%
- O=[N+]([O-])c1cn2c(n1)OC[C@@H](OCc1ccc(OC(F)(F)F)cc1)C2 — higher, 11.2%
- N=C(N)NCCCCC(=O)Nc1cc(C(F)(F)F)cc(NC(=O)c2cc(C(=O)Nc3cc(C(F)(F)F)cc(NC(=O)CCCCNC(=N)N)c3O[C@@H]3CCNC3)ncn2)c1O[C@@H]1CCNC1 — higher, 37.1%
- CCC[C@H](NC(=O)[C@@H]1[C@H]2CCC[C@H]2CN1C(=O)[C@@H](NC(=O)[C@@H](NC(=O)c1cnccn1)C1CCCCC1)C(C)(C)C)C(=O)C(=O)NC1CC1 — lower, 4.34%
- CCNC(=O)Nc1cc(-c2ccccc2)c(-c2cncc(C(=O)O)c2)cn1 — lower, 8.53%
- Nc1nc(=O)[nH]cc1F — lower, 0.0511%
- O=C1[C@H](CC[C@H](O)c2ccc(F)cc2)[C@@H](c2ccc(O)cc2)N1c1ccc(F)cc1 — higher, 13.9%
- CC(C)c1cc2c(cc1S(=O)(=O)O)[C@@]1(C)CCC[C@@](C)(C(=O)O)[C@@H]1CC2 — higher, 30%
- CC[N+]1(C/C2=C/CCCCCC2)CCC(NC(=O)C2c3cc(Cl)ccc3Oc3ccc(Cl)cc32)CC1 (stereo not drawn) — higher, 9.71%
- COc1ccc(CNC(=O)C(NS(=O)(=O)c2ccc3nc(C)sc3c2)C(C)C)cc1 (stereo not drawn) — higher, 26.3%
- Cc1cc(C)n2nc(C(=O)NS(=O)(=O)c3c(C)cccc3OC(F)(F)F)nc2n1 — lower, 0%
- Fc1ccc(-c2nc(-c3c[nH]c4ccc(Br)cc34)[nH]c2-c2ccc(F)cc2)cc1 — higher, 28.1%
